We go through ten compounds from PubChem BioAssay (NCATS).

Experiment [1] in a line: qHTS for Inhibitors of the Functional Ribonucleoprotein Complex (vRNP) of Lassa (LASV) Arenavirus: LASV Primary Screen - GLuc reporter signal (AID 1347082; calls by dose curve; tested in HEK293 reporter line; also: series mostly up to about 57 µM; nearly all actives have a fitted effect of over 60% in size). On the technique in general: Quantitative high-throughput screening tests each substance at several concentrations.
A short description of experiment [2]: qHTS for Inhibitors of the Functional Ribonucleoprotein Complex (vRNP) of Lassa (LASV) Arenavirus: Viability assay - alamar blue signal for LASV Primary Screen (AID 1347083; calls by dose curve; tested in HEK293 reporter line; also: series mostly up to about 57 µM; nearly all actives have a fitted effect of over 80% in size).
Experiment [3] is described as follows: qHTS for Inhibitors of the Functional Ribonucleoprotein Complex (vRNP) of Lymphocytic Choriomeningitis Arenaviruses (LCMV): Viability assay - alamar blue signal for LCMV Primary Screen (AID 1347085; calls by dose curve; tested in HEK293 reporter line; also: series mostly up to about 57 µM; nearly all actives have a fitted effect of over 80% in size).
In experiment [4] the target is Nucleoprotein (Lymphocytic choriomeningitis virus (strain Armstrong)) (UniProt P09992). As to the kind of experiment: qHTS for Inhibitors of the Functional Ribonucleoprotein Complex (vRNP) of Lymphocytic Choriomeningitis Arenaviruses (LCMV): LCMV Primary Screen - GLuc reporter signal (AID 1347086; calls by dose curve; also: series mostly up to about 57 µM; nearly all actives have a fitted effect of over 70% in size).
Experiment [5] is described as follows: qHTS of pediatric cancer cell lines to identify multiple opportunities for drug repurposing: Primary screen for TC32 cells (AID 1347089). Also: nearly all actives have a fitted effect of over 60% in size. The method, boiled down: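 Measured quantity: luminescence from CellTiter-Glo, reflecting metabolically active TC32 cells following 48 h of compound. Curves came straight from multi-point titrations, with 8 or 11 points in primary and 11 in confirmatory screening.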

The nature of experiment [6]: qHTS of pediatric cancer cell lines to identify multiple opportunities for drug repurposing: Primary screen for SJ-GBM2 cells (AID 1347091). The method, boiled down: (§1)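 Cell viability, CellTiter-Glo luminescence; 500-1,000 cells/well, 8- or 11-point titration, 48 h compound exposure at 37 degrees C, 5% CO2. Controls: DMSO neutral, bortezomib 2.3 µM final as positive.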

A short description of experiment [7]: qHTS of pediatric cancer cell lines to identify multiple opportunities for drug repurposing: Primary screen for A673 cells (AID 1347092). Also: nearly all actives have a fitted effect of over 45% in size. Put shortly: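 Cells are plated, rested 5 h, dosed by pintool, incubated 48 h, then lysed with CellTiter-Glo and read by luminescence. DMSO is the neutral control; bortezomib at 2.3 uM final is the positive control.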
The nature of experiment [8]: qHTS of pediatric cancer cell lines to identify multiple opportunities for drug repurposing: Primary screen for SK-N-MC cells (AID 1347093). Also: series mostly up to about 46 µM. The method, boiled down:
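Metabolically active cells were quantified by ATP-dependent luminescence (CellTiter-Glo, 15 min at room temperature) following 48 h treatment. Cells had been plated at 500-1,000 per well and settled for 5 h beforehand.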

Experiment [9] in a line: qHTS of pediatric cancer cell lines to identify multiple opportunities for drug repurposing: Primary screen for BT-37 cells (AID 1347094). Also: potency is read from the fitted curve at half-maximal effect. Put shortly: (§2)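 CRCs from 8- or 11-point titrations (lowest final 0.59 nM NPC, 0.78 nM MIPE). Cell viability: CellTiter-Glo after 48 h incubation, 15 min room-temperature development, luminescence imaging.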
Experiment [10] is described as follows: qHTS of pediatric cancer cell lines to identify multiple opportunities for drug repurposing: Primary screen for NB-EBc1 cells (AID 1347095). Also: potency is read from the fitted curve at half-maximal effect. The method, boiled down:
as §2

The nature of experiment [11]: qHTS of pediatric cancer cell lines to identify multiple opportunities for drug repurposing: Primary screen for U-2 OS cells (AID 1347096). Also: nearly all actives have a fitted effect of over 50% in size. The method, boiled down: (§3)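 Cells (500-1,000/well) rested 5 h, then received compounds for 48 h; metabolically active cells were measured by CellTiter-Glo luminescence. Final concentrations spanned up to 46 µM (MIPE, 11-point) or 0.59 nM-46 µM (NPC, 8-point) in primary screens, 11-point in follow-ups.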

Experiment [12] is described as follows: qHTS of pediatric cancer cell lines to identify multiple opportunities for drug repurposing: Primary screen for Saos-2 cells (AID 1347097). Also: nearly all actives have a fitted effect of over 40% in size. The method, boiled down: as §2
Experiment [13] is described as follows: qHTS of pediatric cancer cell lines to identify multiple opportunities for drug repurposing: Primary screen for SK-N-SH cells (AID 1347098). Also: nearly all actives have a fitted effect of over 65% in size. Also: potency is read from the fitted curve at half-maximal effect. The method, boiled down:
as §3

Experiment [14] is described as follows: qHTS of pediatric cancer cell lines to identify multiple opportunities for drug repurposing: Primary screen for NB1643 cells (AID 1347099). Also: nearly all actives have a fitted effect of over 50% in size. Put shortly: as §2
The nature of experiment [15]: qHTS of pediatric cancer cell lines to identify multiple opportunities for drug repurposing: Primary screen for LAN-5 cells (AID 1347100). The method, boiled down: as §3
Experiment [16] is described as follows: qHTS of pediatric cancer cell lines to identify multiple opportunities for drug repurposing: Primary screen for DAOY cells (AID 1347090). Also: series mostly up to about 46 µM; nearly all actives have a fitted effect of over 55% in size. The method, boiled down:
as §1

The structures appear in SMILES notation. Inconclusive results are not listed. Active and inactive are the calls of the source. Unless noted, calls follow the shape of the dose curve; as a rule, active = well fitted curve in the direction sought with a large enough effect; inconclusive = small, poorly fitted or top-dose-only effect, or another doubt; inactive = no such curve, though single readings can be large; an effect the other way counts as inactive or inconclusive.

Chain of Nucleoprotein (Lymphocytic choriomeningitis virus (strain Armstrong)) (P09992 whole entry, looked up): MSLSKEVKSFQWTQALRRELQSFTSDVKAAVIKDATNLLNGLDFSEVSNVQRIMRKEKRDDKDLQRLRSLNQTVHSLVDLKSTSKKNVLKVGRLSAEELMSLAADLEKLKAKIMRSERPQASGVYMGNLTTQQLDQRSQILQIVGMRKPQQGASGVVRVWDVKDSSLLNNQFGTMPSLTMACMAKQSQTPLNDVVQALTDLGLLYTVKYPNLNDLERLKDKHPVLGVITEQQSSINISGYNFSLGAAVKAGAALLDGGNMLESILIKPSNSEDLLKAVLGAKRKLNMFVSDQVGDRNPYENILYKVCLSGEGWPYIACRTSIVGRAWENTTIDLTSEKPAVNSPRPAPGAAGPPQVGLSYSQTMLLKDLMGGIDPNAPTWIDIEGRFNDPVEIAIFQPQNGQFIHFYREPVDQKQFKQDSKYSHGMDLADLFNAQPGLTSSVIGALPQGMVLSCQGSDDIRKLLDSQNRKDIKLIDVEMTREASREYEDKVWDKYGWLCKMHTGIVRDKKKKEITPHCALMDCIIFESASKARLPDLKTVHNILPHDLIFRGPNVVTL

For the compound `CNC(=O)NC(O)C(Cl)(Cl)Cl` (configuration not stated), the Potency result in [1], in experiment [2], in experiment [3], in experiment [4], in [5] and in [6] was “inactive” each time. Moreover, the Potency result in [7], in experiment [8], in experiment [9], in [10], in experiment [11] and in experiment [12] was “inactive” in each case. For the same compound, the Potency result in experiment [13], in experiment [14] and in experiment [15] was “inactive” each time.
Take `C[C@H]1C(=O)O[C@@H]2CCN3CC=C(COC(=O)[C@](C)(O)[C@]1(C)O)[C@H]23`: the Potency result in experiment [1], in [2], in [3], in experiment [4], in [5] and in experiment [6] was “inactive” in each case. The Potency entry in [7], in experiment [9], in experiment [11], in experiment [12], in experiment [13] and in [14] was “inactive” each time. Also, the Potency in experiment [10] was 29.9 µM (active).
For `C[C@@H]1CC[C@H]2[C@@H](C)C(=O)O[C@@H]3O[C@@]4(C)CC[C@@H]1[C@]32OO4`, the Potency result in experiment [1], in [2], in experiment [3], in experiment [4], in [5] and in [6] was “inactive” throughout. The Potency entry in experiment [7], in [9], in [10], in experiment [11], in experiment [13] and in [14] was “inactive” each time. Also, in experiment [15], the Potency result is “inactive”.
Take `CCC1(CC)C(=O)NC(=O)NC1=O`: the Potency result in experiment [1], in experiment [2], in experiment [3], in experiment [4], in experiment [5] and in experiment [16] was “inactive” throughout. Also, the Potency entry in experiment [6], in experiment [9], in experiment [10], in experiment [11], in experiment [13] and in experiment [14] was “inactive” in each case. In addition, the Potency entry in experiment [15] was “inactive”.
For the compound `CCS(=O)(=O)C(C)(C)S(=O)(=O)CC`, the Potency result in experiment [1], in [2], in experiment [3], in experiment [4], in [5] and in experiment [6] was “inactive” throughout. Moreover, the Potency result in [7], in [8], in experiment [9], in experiment [10], in [11] and in [13] was “inactive” in each case. The Potency entry in experiment [14] and in experiment [15] was “inactive” throughout.
On to `C=CCN1CC[C@]23CCCC[C@H]2[C@H]1Cc1ccc(O)cc13`, for which the Potency entry in experiment [1], in experiment [2], in experiment [3], in experiment [4], in experiment [5] and in experiment [6] was “inactive” throughout. Moreover, the Potency entry in experiment [7], in experiment [8], in [9], in experiment [10], in experiment [11] and in [13] was “inactive” throughout. In addition, the Potency result in experiment [14] and in experiment [15] was “inactive” each time.
For `O=C1NCN(c2ccccc2)C12CCN(CCCOc1ccc(F)cc1)CC2`, the Potency result in experiment [1], in [2], in experiment [3], in [4], in [5] and in experiment [16] was “inactive” in each case. Further, the Potency entry in experiment [7], in [8], in experiment [10], in experiment [11], in experiment [14] and in [15] was “inactive” each time. Moreover, in experiment [9], the Potency is 17.4 µM (active).
Regarding `CCN(CC)CCOC(=O)C(C)(c1ccccc1)c1ccccc1`, the Potency result in [1], in [2], in [3], in experiment [4], in [5] and in experiment [6] was “inactive” each time. The Potency entry in experiment [7], in experiment [8], in experiment [9], in experiment [10], in experiment [12] and in experiment [13] was “inactive” throughout. Moreover, the Potency result in experiment [14] and in [15] was “inactive” in each case.
On to `Cc1c(Cl)c(=O)oc2cc(OP(=O)(OCCCl)OCCCl)ccc12`, for which the Potency entry in [1], in [2], in experiment [3], in [4], in experiment [5] and in experiment [6] was “inactive” throughout. The Potency entry in [8], in experiment [9], in [10], in [11], in [12] and in experiment [13] was “inactive” in each case. In addition, the Potency result in experiment [14] and in experiment [15] was “inactive” each time.
As for `COc1ccc2[nH]cc(CCN(C(C)C)C(C)C)c2c1`, the Potency result in [1], in experiment [2], in experiment [3], in experiment [4], in experiment [5] and in experiment [6] was “inactive” throughout. The Potency entry in [8], in experiment [9], in experiment [10], in experiment [11], in [12] and in [14] was “inactive” each time. Further, in experiment [15], the Potency result was “inactive”. In experiment [13], the Potency was 36.1 µM (active).
